Hit rate of the full screen: of about 5,600 compounds, about 390 (7%) showed an effect of 50% or more. This excerpt belongs to a sample that is enriched for strong results.
The molecules below were run against T1, Protein deacetylase HDAC6 (Homo sapiens) (UniProt Q9UBN7). Settings: at 10 µM.
T1 sequence (whole entry): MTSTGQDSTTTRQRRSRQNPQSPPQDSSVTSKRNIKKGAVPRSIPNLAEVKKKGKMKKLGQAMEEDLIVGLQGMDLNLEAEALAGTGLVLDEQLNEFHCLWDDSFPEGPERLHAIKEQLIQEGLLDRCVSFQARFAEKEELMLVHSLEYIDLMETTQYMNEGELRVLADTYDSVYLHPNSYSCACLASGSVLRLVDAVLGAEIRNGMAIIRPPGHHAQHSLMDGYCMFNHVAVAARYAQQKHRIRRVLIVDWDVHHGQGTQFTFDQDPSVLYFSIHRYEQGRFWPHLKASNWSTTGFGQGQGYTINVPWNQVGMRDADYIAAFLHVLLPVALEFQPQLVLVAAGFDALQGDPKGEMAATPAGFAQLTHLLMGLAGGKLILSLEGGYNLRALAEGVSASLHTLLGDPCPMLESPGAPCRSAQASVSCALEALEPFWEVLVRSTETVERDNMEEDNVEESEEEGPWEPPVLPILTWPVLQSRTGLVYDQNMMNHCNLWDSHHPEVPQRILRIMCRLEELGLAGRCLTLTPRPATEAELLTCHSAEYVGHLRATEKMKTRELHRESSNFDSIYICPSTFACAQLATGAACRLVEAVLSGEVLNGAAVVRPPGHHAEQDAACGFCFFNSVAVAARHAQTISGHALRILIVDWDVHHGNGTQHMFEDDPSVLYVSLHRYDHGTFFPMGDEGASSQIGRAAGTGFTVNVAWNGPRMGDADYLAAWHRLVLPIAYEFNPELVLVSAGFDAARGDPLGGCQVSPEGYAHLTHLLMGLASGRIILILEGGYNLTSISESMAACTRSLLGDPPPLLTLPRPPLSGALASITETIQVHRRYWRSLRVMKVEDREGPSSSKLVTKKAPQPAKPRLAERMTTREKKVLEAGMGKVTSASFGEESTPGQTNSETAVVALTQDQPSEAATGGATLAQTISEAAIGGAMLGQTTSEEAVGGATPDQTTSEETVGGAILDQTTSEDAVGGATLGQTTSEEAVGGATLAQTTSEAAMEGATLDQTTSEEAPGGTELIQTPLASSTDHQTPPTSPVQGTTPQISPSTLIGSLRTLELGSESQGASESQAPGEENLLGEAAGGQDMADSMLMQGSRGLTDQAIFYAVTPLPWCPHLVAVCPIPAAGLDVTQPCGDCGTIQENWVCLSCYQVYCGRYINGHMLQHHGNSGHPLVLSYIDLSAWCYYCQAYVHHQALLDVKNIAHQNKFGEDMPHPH

| Structure (SMILES) | inhibition [%] |
| --- | --- |
| FC(F)(F)c1ccccc1-c1cc(C(F)(F)F)c2[nH]c(C3=NOC4(CCCCC4)C3)nc2c1 | -8.26 |
| CCN(CC)CCCN(c1ccccc1)C1Cc2ccccc2C1 | 9.47 |
| Nc1nc(NCCc2ccc(O)cc2)nc2nc(-c3ccco3)nn12 | 67.5 |
| NC(C(=O)O)c1cc(O)cc(O)c1 (stereo unspecified) | 9.39 |
| N#C/C(=C\c1ccc(O)c(O)c1)C(=O)OCCc1cccs1 | 40.4 |
| O=C(CCCCCCNC(=O)c1cnc(N(c2ccccc2)c2ccccc2)nc1)NO | 101 |
| N#Cc1cc(F)cc(-c2nc(-c3ccc(F)cn3)no2)c1 | 83.6 |
| CN1CCN(C(=O)c2nc3ccc(Cl)cc3[nH]2)CC1 | 16.2 |
| NS(=O)(=O)c1cc(C(=O)O)cc(N2CCCC2)c1Oc1ccccc1 | 1.91 |
| CC(C)C[C@H](NC(=O)N1CCCCCC1)C(=O)N[C@H](Cc1cn(C)c2ccccc12)C(=O)N[C@H](Cc1ccccn1)C(=O)O | -8.82 |
| O=C(O)c1nc(=O)[nH]c(=O)[nH]1 | -2.71 |
| Nc1n[nH]c2nc3ccccc3nc12 | 53.6 |
| CC(C)CN(C[C@@H](O)[C@H](Cc1ccccc1)NC(=O)O[C@H]1CCOC1)S(=O)(=O)c1ccc(N)cc1 | 1.38 |
| O=c1c(-c2ccccc2)c1-c1ccccc1 | 68.4 |
| NC(Cc1ccc(Cl)cc1)C(=O)O (racemic) | 19.5 |
| Cc1ccc(-n2nc(C(C)(C)C)cc2NC(=O)Nc2ccc(OCCN3CCOCC3)c3ccccc23)cc1 | 71.1 |
| CNC(=O)CN(CCN(CCN(CC(=O)O)CC(=O)NC)CC(=O)O)CC(=O)O | 17.5 |
| COc1cc(C=O)ccc1O | -4.44 |
| Oc1cccc(O)c1 | 1.38 |
| CCC(=N\O)/C(C)=C/c1ccc(F)cc1 | 47.7 |
| O=C(O)c1cc(-c2ccccc2)nc2ccccc12 | 16.3 |
| NS(=O)(=O)c1cc2c(cc1Cl)N=C(CSCc1ccccc1)NS2(=O)=O | 78.4 |
| CCNC(=O)/C=C/c1cccc(Br)c1 | 54.9 |
| O=c1cc(-c2cccc3c2Sc2ccccc2S3)oc(N2CCOCC2)c1 | 82.8 |
| COC1CCN(c2cccc(-c3cc(NC(C)=O)nc(-n4nc(C)cc4C)n3)n2)CC1 | 20.5 |
| O=[N+]([O-])c1cc([N+](=O)[O-])c(/C=C/c2ccc(Cl)c(Cl)c2)cc1/C=C/c1ccc(Cl)c(Cl)c1 | 7.35 |

| Structure (SMILES) | inhibition [%] |
| --- | --- |
| Cc1c(NC(=O)N2CCOCC2)ccc2c1c1ccccc1n2C(C)C | 21.6 |
| COc1ccc([C@@H]2CC(=O)c3c(O)cc(O[C@@H]4O[C@H](CO[C@@H]5O[C@@H](C)[C@H](O)[C@@H](O)[C@H]5O)[C@@H](O)[C@H](O)[C@H]4O)cc3O2)cc1O | 14.3 |
| COc1cc(C(=O)NCC2(N(C)C)CCCC2)cc(OC)c1OCc1ccccc1 | 0.96 |
| FC(F)(F)c1cccc(-c2noc(-c3cc(-c4ccccc4)c(C(F)(F)F)s3)n2)c1 | 18.5 |
| CSc1cc2c(cc1C(F)(F)F)N(C(=O)Nc1cccnc1)CC2 | 19.3 |
| NC1=NCC2c3ccccc3Cc3ccccc3N12 (stereo unspecified) | 4.93 |
| CC(C)NC(=O)COc1cccc(-c2nc(Nc3ccc4[nH]ncc4c3)c3ccccc3n2)c1 | 4.77 |
| CC/C=C(\C(=O)N[C@@H]1C(=O)N2C(C(=O)OCOC(=O)C(C)(C)C)=C(COC(N)=O)CS[C@H]12)c1csc(N)n1 | 4.66 |
| COc1cc(COc2cc(N)c(Cl)cc2C(=O)CCC2CCN(CCNS(C)(=O)=O)CC2)cc(OC)c1 | 28.1 |
| Cc1cccc(C)c1-n1c(=O)c2cnc(Nc3ccc(N4CCN(C)CC4)cc3)nc2n2c3ccccc3nc12 | -1.49 |
| O=C(O)C1(c2ccc(-c3ccc(Cl)c(Cl)c3)c(F)c2)CC1 | 33.4 |
| C[C@@H]1CN(CC(=O)Nc2ccc3c(c2)Cc2cccc(-c4cc(=O)cc(N5CCOCC5)o4)c2S3)C[C@H](C)O1 | 61 |
| O=C(O)C[C@H](O)C[C@H](O)CCc1c(C2CC2)nc2ccccc2c1-c1ccc(F)cc1 | 26 |
| COc1ccc(-c2cc(=O)c3c(OC)c(OC)c(OC)c(OC)c3o2)cc1OC | -2.26 |
| COc1ccc(-c2oc3cc(OC)ccc3c2C(=O)c2ccc(C#N)cc2)cc1 | 1.66 |
| COC(=O)c1cnn(-c2ccc(F)cc2F)c1/C=N/NC(=S)NC(C)(C)C | 0.12 |
| CC#CCC(C)[C@H](O)/C=C/[C@@H]1[C@H]2C/C(=C/CCCC(=O)O)C[C@H]2C[C@H]1O (stereo partly specified) | -9.51 |
| C[C@H](NC(=O)Cc1cc(F)cc(F)c1)C(=O)N[C@H](C(=O)OC(C)(C)C)c1ccccc1 | 17.3 |
| C=CC(C)(C)c1cc(/C=C/C(=O)c2ccc(O)cc2)c(OC)cc1O | 75.1 |
| Nc1cc2c3ccccc3ccc2c2ccccc12 | 96 |
| CCC(C)(C)c1ccc(CC(C)CN2C[C@@H](C)O[C@@H](C)C2)cc1 (stereo partly specified) | -1.12 |
| CS(=O)(=O)c1ccc(-c2cnc(NCc3ccco3)n3cnnc23)cc1 | 7.67 |
| CC(C)(C)c1ccc(CN(Cc2cccc(OCC(=O)O)c2)S(=O)(=O)c2cccnc2)cc1 | 3.1 |
| O=C(NCC1CCCCN1)c1cc(OCC(F)(F)F)ccc1OCC(F)(F)F (stereo unspecified) | -2.24 |
| Cc1cc(C(=O)Nc2nc3cccc(Cl)c3n2[C@@H]2CCCCN(C(=O)/C=C/CN(C)C)C2)ccn1 | -3.32 |
| O=C(c1ccc(C(=O)N2CCC(N3CCCC3)CC2)c(Nc2ccccc2)c1)N1CCC(N2CCCC2)CC1 | 28.5 |

| Structure (SMILES) | inhibition [%] |
| --- | --- |
| CC(=O)Nc1cccc(Nc2ncnc(N3CCC(OCc4ccc(OC(F)(F)F)cc4)CC3)n2)c1C | 22.4 |
| O=c1cc(N2CCOCC2)nc2c3ccccc3ccn12 | 33.6 |
| Cn1nccc1Nc1nccc(-c2ccn([C@H](CO)c3ccc(Cl)c(F)c3)c(=O)c2)n1 | 26.5 |
| C1=Cc2cccc(OCC3CNCCO3)c2C1 (stereo unspecified) | 18.4 |
| CC(C(=O)O)c1ccc(C(=O)c2cccs2)cc1 (stereo unspecified) | -7.49 |
| Cc1c(Nc2ncccc2C(=O)O)cccc1C(F)(F)F | 89.7 |
| O=C(O)c1cc2ccccc2s1 | 36 |
| CN1CCC(Nc2ncc3ncnc(Nc4ccc(F)c(Cl)c4)c3n2)CC1 | 20.6 |
| COc1cc2c(NC3CCN(C(C)C)CC3)nc(N3CCC(F)(F)CC3)nc2cc1OCCCN1CCCC1 | -5.91 |
| NC(=O)N/N=C/c1ccc([N+](=O)[O-])o1 | -5.79 |
| NC(=O)c1cccc(-c2cc(Nc3ccc(OC(F)(F)F)cc3)ncn2)c1 | -8.36 |
| O=C1c2ccccc2C(=O)C1c1ccccc1 | 7.2 |
| COC(=O)N[C@H](C(=O)N1CCC[C@H]1C(=O)Nc1ccc([C@@H]2CC[C@@H](c3ccc(NC(=O)[C@@H]4CCCN4C(=O)[C@@H](NC(=O)OC)C(C)C)cc3)N2c2ccc(C(C)(C)C)cc2)cc1)C(C)C | 18.8 |
| COc1cc(N)cn[n+]1-c1ccccc1 | 15.3 |
| COc1cccc(-c2ccc(NC(=O)C3=C(C(=O)O)CCC3)c(F)c2)c1 | 43.2 |
| O=C(CCCc1ccc(-c2ccccc2F)cc1)Nc1ccc(O)cc1 | 24 |
| N=C(N)NC(=N)N1CCOCC1 | -0.5 |
| CC1(C(=O)O)NCCc2cc(O)c(O)cc21 (stereo unspecified) | -7.17 |
| O=C(O)CCc1c[nH]c2ccccc12 | 6.28 |
| Cc1ccsc1/C=C/C1=NCCCN1C | 1.45 |
| COc1cc(N2CCC(N(C)C)CC2)ccc1Nc1ncc(Cl)c(Nc2ccccc2P(C)(C)=O)n1 | 3.02 |
| CC(C)c1ccc2c(c1)CC[C@H]1[C@](C)(CN)CCC[C@]21C | 10.1 |
| Nc1nncs1 | 6.15 |
| COC(=O)Nc1nc2cc(C(=O)c3ccc(F)cc3)ccc2[nH]1 | 1.02 |
| CCCNC(=O)N1N=C(c2ccc(N)cc2)c2cc3c(cc2C1C)OCO3 (stereo unspecified) | 26.2 |
| Cc1cc(O)c2c(=O)c3c(O)cc(O)c4c5c(O)cc(O)c6c(=O)c7c(O)cc(C)c8c1c2c(c34)c(c78)c65 | 85 |

| Structure (SMILES) | inhibition [%] |
| --- | --- |
| Fc1ccc(Cn2c(NC3CCNCC3)nc3ccccc32)cc1 | 6.44 |
| c1ccc(Cn2c(-c3ccc(OC[C@H](C4CCNCC4)n4c(-c5ccccc5)nc5ccccc54)cc3)nc3ccccc32)cc1 | 5.68 |
| O=C(Nc1ccncc1)c1cc([N+](=O)[O-])ccc1Cl | 8.83 |
| O=C(CCNNC(=O)c1ccncc1)NCc1ccccc1 | -0.28 |
| O=C(c1ccc(/C=C/c2n[nH]c3ccccc23)cc1)N1CCNCC1 | 94.8 |
| O=C(O)CN(CCN(CC(=O)O)CC(=O)O)CC(=O)O | -8.06 |
| O=C(O)CCCCCCCCC(=O)O | 0.61 |
| CN(C)CCC=C1c2ccccc2COc2ccccc21 | -7.53 |
| CCCCCCNC(=O)n1cc(F)c(=O)[nH]c1=O | 5.48 |
| Cc1cc(CC(C)CC(C)(C)C)n(O)c(=O)c1 (stereo unspecified) | -5.15 |
| CC(=O)OCC(=O)[C@@]1(O)CC[C@H]2[C@@H]3CCC4=CC(=O)C=C[C@]4(C)[C@@]3(F)[C@@H](O)C[C@@]21C | 39.3 |
| Cc1cc(-c2ccc(/N=N/c3ccc4c(S(=O)(=O)O)cc(S(=O)(=O)O)c(N)c4c3O)c(C)c2)ccc1/N=N/c1ccc2c(S(=O)(=O)O)cc(S(=O)(=O)O)c(N)c2c1O | 80.8 |
| CC[C@@]1(O)C(=O)OCc2c1cc1n(c2=O)Cc2c-1nc1cc(F)c(C)c3c1c2[C@@H](N)CC3 | 45.5 |
| O=S(=O)(c1cccc2c(O)nccc12)N1CCCNCC1 | 9.53 |
| COc1ccc(-c2coc3cc(O)cc(O)c3c2=O)cc1 | 100 |
| NC(C(=O)O)c1cc(O)ccc1Cl (stereo unspecified) | 15.3 |
| COc1ccc2cc1Oc1ccc(cc1)C[C@H]1c3c(cc4c(c3Oc3cc5c(cc3OC)CCN(C)[C@@H]5C2)OCO4)CCN1C | -6.05 |
| COc1ccc(-c2ccc(=N)n(CCCC(=O)O)n2)cc1 | 8.71 |
| CCN1CCCC1CNC(=O)c1cc(S(=O)(=O)CC)c(N)cc1OC (stereo unspecified) | -7.98 |
| O=C(O)c1cc(O)c2c(c1)C(=O)c1cccc(O)c1C2=O | 24.6 |
| Cc1[nH]c(/C=C2\C(=O)Nc3ccc(F)cc32)c(C)c1C(=O)NC[C@H](O)CN1CCOCC1 | 34 |
| CSCC[C@H](NC(=O)[C@H](CC(C)C)NC(=O)CNC(=O)[C@H](Cc1ccccc1)NC(=O)[C@H](Cc1ccccc1)NC(=O)[C@H](CCC(N)=O)NC(=O)[C@H](CCC(N)=O)NC(=O)[C@@H]1CCCN1C(=O)[C@H](CCCCN)NC(=O)[C@@H]1CCCN1C(=O)[C@@H](N)CCCN=C(N)N)C(N)=O | 37.9 |
| CCCCC[C@H](O)/C=C/[C@@H]1[C@H]2C/C(=C/CCCC(=O)O)O[C@H]2C[C@H]1O | 10.8 |
